Laboratory results published in PubChem BioAssay AID1159580 (chemical genetic matrix, 2015).
About 2,000 (36%) of roughly 5,500 compounds were called active. Not shown: some 18% with an inconclusive outcome. Cut-off read from the data, not from the text of the source: active = normalized growth mostly below about 0.91 (no sharp cut-off); inconclusive = no clear call, values can overlap the other calls; inactive = mostly above about 0.92. This is one part of the list.

Test: chemical genetic growth profiling, strain panel (AID 1159580);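 note: tested at 20 µM; growth read once vehicle control cultures reached saturation at 30 °C; 1 = growth at the plate median or of vehicle wells; lower values mean less growth of the strain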
Settings: S. cerevisiae deletion strains, growth OD

Measured: normalized growth

C[C@@H]1CC2C3CCC4=CC(=O)C=C[C@]4(C)[C@@]3(F)[C@@H](O)C[C@]2(C)[C@H]1C(=O)CO (stereo not given in full)
inactive: locus YAL021C, strain ccr4, stronger effect = lower value 1 | locus YAL026C, strain drs2, stronger effect = lower value 0.998 | locus YAL030W, strain snc1, stronger effect = lower value 0.998 | locus YBL061C, strain skt5, stronger effect = lower value 0.999 | locus YBR009C, strain hhf1, stronger effect = lower value 0.997 | locus YBR023C, strain chs3, stronger effect = lower value 0.995 | locus YBR171W, strain sec66, stronger effect = lower value 0.986 | locus YBR231C, strain swc5, stronger effect = lower value 0.988 | locus YBR279W, strain paf1, stronger effect = lower value 0.997 | locus YCL011C, strain gbp2, stronger effect = lower value 0.993 | locus YCL016C, strain dcc1, stronger effect = lower value 1.01 | locus YCL061C, strain MRC1, stronger effect = lower value 0.994 | locus YCL069W, strain vba3, stronger effect = lower value 1 | locus YCR088W, strain abp1, stronger effect = lower value 0.992 | locus YDL005C, strain med2, stronger effect = lower value 0.997 | locus YDL040C, strain nat1, stronger effect = lower value 0.996 | locus YDR001C, strain nth1, stronger effect = lower value 0.987 | locus YDR069C, strain doa4, stronger effect = lower value 0.999 | locus YDR137W, strain rgp1, stronger effect = lower value 0.979 | locus YDR159W, strain sac3, stronger effect = lower value 0.998 | locus YDR195W, strain ref2 0.965 | locus YDR297W, strain sur2, stronger effect = lower value 0.996 | locus YDR334W, strain swr1, stronger effect = lower value 1 | locus YDR335W, strain msn5, stronger effect = lower value 1 | locus YDR392W, strain spt3, stronger effect = lower value 0.976 | locus YEL003W, strain gim4, stronger effect = lower value 0.999 | locus YEL037C, strain rad23, stronger effect = lower value 1 | locus YEL061C, strain CIN8 (second series), stronger effect = lower value 0.996 | locus YER015W, strain faa2, stronger effect = lower value 0.999 | locus YER016W, strain bim1, stronger effect = lower value 1 | locus YER111C, strain swi4, stronger effect = lower value 0.982 | locus YER155C, strain BEM2 (second series), stronger effect = lower value 0.994 | locus YFR010W, strain ubp6, stronger effect = lower value 0.989 | locus YGL167C, strain pmr1, stronger effect = lower value 0.996 | locus YGL173C, strain kem1, stronger effect = lower value 0.987 | locus YGL227W, strain vid30, stronger effect = lower value 0.989 | locus YGL240W, strain doc1, stronger effect = lower value 1 | locus YGL253W, strain hxk2, stronger effect = lower value 1.01 | locus YHR013C, strain ard1, stronger effect = lower value 1 | locus YHR027C, strain rpn1, stronger effect = lower value 0.995 | locus YHR030C, strain SLT2, stronger effect = lower value 1.06 | locus YHR079C, strain IRE1, stronger effect = lower value 1.05 | locus YHR142W, strain chs7, stronger effect = lower value 1.01 | locus YJL092W, strain hpr5, stronger effect = lower value 0.998 | locus YJL095W, strain BCK1 (second series), stronger effect = lower value 1.01 | locus YJL095W, strain BCK1, stronger effect = lower value 0.98 | locus YJL115W, strain asf1, stronger effect = lower value 0.996 | locus YJL129C, strain trk1, stronger effect = lower value 1.01 | locus YJL154C, strain vps35, stronger effect = lower value 0.995 | locus YJL164C, strain tpk1, stronger effect = lower value 1.01 | locus YJL166W, strain qcr8, stronger effect = lower value 0.998 | locus YJL187C, strain SWE1, stronger effect = lower value 0.993 | locus YJR066W, strain TOR1, stronger effect = lower value 1.01 | locus YKL160W, strain elf1, stronger effect = lower value 1 | locus YKR026C, strain gcn3, stronger effect = lower value 0.982 | locus YKR091W, strain srl3, stronger effect = lower value 0.996 | locus YLL001W, strain dnm1, stronger effect = lower value 0.982 | locus YLL026W, stronger effect = lower value 0.988 | locus YLL041C, strain sdh2, stronger effect = lower value 0.999 | locus YLR027C, strain aat2, stronger effect = lower value 1.01 | locus YLR113W, strain HOG1, stronger effect = lower value 0.929 | locus YLR221C, strain rsa3, stronger effect = lower value 1.01 | locus YLR258W, strain gsy2, stronger effect = lower value 1 | locus YLR262C, strain YPT6 (second series), stronger effect = lower value 0.985 | locus YLR320W, strain mms22, stronger effect = lower value 0.992 | locus YLR342W, strain FKS1, stronger effect = lower value 1 | locus YLR357W, strain rsc2, stronger effect = lower value 0.999 | locus YLR370C, strain arc18, stronger effect = lower value 0.993 | locus YLR384C, strain iki3, stronger effect = lower value 1 | locus YML120C, strain ndi1, stronger effect = lower value 1 | locus YMR058W, strain fet3, stronger effect = lower value 1 | locus YMR125W, strain sto1, stronger effect = lower value 0.983 | locus YMR129W, stronger effect = lower value 0.995 | locus YMR205C, strain PFK2, stronger effect = lower value 0.973 | locus YMR231W, strain pep5, stronger effect = lower value 0.998 | locus YNL071W, strain lat1, stronger effect = lower value 0.999 | locus YNL183C, strain NPR1, stronger effect = lower value 0.992 | locus YNL209W, strain ssb2, stronger effect = lower value 1 | locus YNL248C, strain rpa49, stronger effect = lower value 0.999 | locus YNL322C, strain KRE1 (second series), stronger effect = lower value 1 | locus YNR049C, strain mso1, stronger effect = lower value 0.999 | locus YOR001W, strain rrp6, stronger effect = lower value 1.01 | locus YOR070C, strain gyp1, stronger effect = lower value 0.997 | locus YOR080W, strain dia2, stronger effect = lower value 0.991 | locus YOR083W, strain WHI5, stronger effect = lower value 1.01 | locus YOR106W, strain vam3, stronger effect = lower value 1.02 | locus YOR231W, strain MKK1, stronger effect = lower value 1.05 | locus YOR265W, strain rbl2, stronger effect = lower value 1 | locus YOR270C, strain vph1, stronger effect = lower value 1.01 | locus YOR290C, strain snf2, stronger effect = lower value 1 | locus YPL051W, strain arl3, stronger effect = lower value 0.999 | locus YPL078C, strain atp4, stronger effect = lower value 1.01 | locus YPL106C, strain sse1, stronger effect = lower value 1.01 | locus YPL240C, strain hsp82, stronger effect = lower value 0.982 | locus YPL256C, strain CLN2, stronger effect = lower value 1.04
